High-throughput results: PubChem, National Center for Advancing Translational Sciences (NCATS)
Hits are enriched below; roughly 8% of the tested compounds scored in any of these assays.
LASV entry inh: Lassa virus entry inhibition | Lassa virus pseudotype entry inhibition, cell reporter | Potency, µM (highest dose often 37.9 µM), without a hit: at the top dose activity change, negative = inhibition, usual class: inhibitors | 1.2% of 300,000 active | AID 540256; calls by dose curve; tested in HEK293 cells; note: potency is the fitted concentration of half-maximal effect; % is set by controls: 0 for no effect and ±100 for the full control effect; nearly all actives have a fitted effect of over 50% in size
HCV inhibitor: blocks hepatitis C virus; Huh7.5.1 HCVcc-Cre infection, luciferase reporter, 44 h; Potency, µM (series often up to 41.8 µM), without a hit: at the highest dose activity change, negative = inhibition, usual class: inhibitors; 3.4% of 340,000 active; active = well fitted inhibition curve with a large enough effect; inconclusive = small, poorly fitted or top-dose-only effect, or another doubt; inactive = no such curve, though single readings can be large or run the other way; note: potency is the fitted concentration of half-maximal effect; % is set by controls: 0 for no effect and ±100 for the full control effect
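Seed cells (1,000/well) for 4 h; treat with compound and infect with HCVcc-Cre, moi about 0.5. Incubate 44 h, then detect luciferase activity.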
SARS PLpro yeast: inhibitors of SARS-CoV papain-like protease in yeast; S. cerevisiae expressing SARS-CoV PLpro, growth rescue; Potency, µM (titrated, usually from 32.9 µM), inactives show top-dose activity, positive = growth rescue, most hits filed as activators; 0.19% of 330,000 active; AID 485353; calls by dose curve; note: potency is the fitted concentration of half-maximal effect; 0% is about no effect; nearly all actives have a fitted effect of over 55% in size
HCMV inh: inhibitors of human cytomegalovirus; HFF cells, HCMV-luciferase reporter, 72 h; hits give low values; activity change, negative = inhibition, % at 57.5 µM; 4.5% of 410,000 active; AID 1259415; in the data active = activity change below about -60%; inconclusive = no clear call, values can overlap the other calls; inactive = above about -39%; note: % is set by controls: 0 for no effect and ±100 for the full control effect
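Two compound doses tested in HFFs infected with HCMV-luciferase, MOI 1 PFU/cell, 72 h at 37C. Lysate luminescence read with OneGlo; data normalized against buffer-only and 10uM Salinomycin inhibitor controls.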
FMDV inh: antivirals against foot and mouth disease virus. FMDV antiviral cell-based qHTS. Potency, µM (top dose mostly 57.9 µM), inactives show at the top dose activity change, negative = inhibition, usual class: inhibitors. 1.2% of 410,000 active; calls by dose curve; tested in HEK293T cells; note: read-out not given here; potency is the fitted concentration of half-maximal effect; % is set by controls: 0 for no effect and ±100 for the full control effect; nearly all actives have a fitted effect of over 45% in size
Marburg entry inh: inhibitors of Marburg virus binding or cell entry; Marburg virus pseudotyped entry inhibition, cell reporter; Potency, µM (highest dose often 37.8 µM), without a hit: at the highest dose activity change, negative = inhibition, usual class: inhibitors; 1.8% of 300,000 active; calls by dose curve; tested in HEK293 cells; note: potency is the fitted concentration of half-maximal effect; % is set by controls: 0 for no effect and ±100 for the full control effect
* hit, by the source's call; ? = inconclusive; · = not tested or not shown; ! = not active in a repeat; [ ] = remark or other dose.

SMILES	LASV entry inh	HCV inhibitor	SARS PLpro yeast	HCMV inh	FMDV inh	Marburg entry inh
COc1ccc(CNC(=O)CSCc2cnn(-c3ccccc3)c2-n2cccc2)cc1	-27%	-9%	-11%	3	?	-3%
COc1ccc(/C=N/c2nc3ccccc3n2CCN2CCCCC2)cc1OC	?	-3%	11%	-64*	-16%	-20%
Cc1cccc(N2CCN(CC(=O)Nc3ccc(S(=O)(=O)N4CCOCC4)cc3)CC2)c1C	·	10µM*	1%	-67*	?	·
CCc1c(CN2CCN(c3cccc(C)c3C)CC2)csc1C	8%[46.1 µM]	·	·	?	-16%	·
CC(C)(C)OC(=O)NCCCCCNC(=O)c1nc[nH]c1C(=O)NCCCCCNC(=O)OC(C)(C)C	·	10µM*	-18%	-75*	13µM*	·
CCN1CCC(N(Cc2cccc(OC)c2)C(=O)Nc2cccc(C)c2C)CC1	-2%[46.1 µM]	·	·	-13	-10%	·
COc1cccc2sc(N(CCCN(C)C)C(=O)c3ccc(S(=O)(=O)N4CCCc5ccccc54)cc3)nc12	·	14µM*	-7%	-71*	?	·
Cc1ccc(OCCCCn2c(CO)nc3ccccc32)cc1	-1%[46.1 µM]	-13%	-5%	-65*	0%	?
COc1cccc(C(=O)NC2CCN(C(=O)N3c4ccccc4Sc4ccccc43)CC2)c1	?	?	-14%	?	·	10µM*
CCC1Nc2ncnc(N3CCN(c4ccccc4)CC3)c2N(Cc2ccc(C)cc2)C1=O (stereo not given)	·	2.8µM*	1%	14	-14%	·
CC(=NCC1CCCO1)C1=C(O)CC(C)(C)CC1=O (stereo not given)	5%	3%	-1%	-62*	-24%	-16%
CC(C)c1ccc(Nc2ncnc3c2nc2n3CCCC2)cc1	?	·	·	-19	-5%	·
Cc1cc2oc(C(=O)Nc3sc4c(c3C(=O)NCc3ccccc3)CCCC4)cc(=O)c2cc1C	7%[46.1 µM]	·	·	5	-3%	7%[46.1 µM]
O=C1N=C(N2CCOCC2)S/C1=C\c1ccc(-c2ccccc2Cl)o1	-1%	-11%	12%	20	9%	?
CCN(CC)S(=O)(=O)c1ccc(NC(=O)c2ccc(Cl)nc2)cc1	8%	-22%	0%	-62*	-27%	0%[46.1 µM]
COc1ccc(CCC(=O)NC2CC(=O)N(c3ccc(F)cc3)C2)cc1 (stereo not given)	2%[46.1 µM]	·	·	-5	-12%	·
CC1=NN(c2cccc(C(=O)O)c2)C(=O)/C1=C\C=C\c1ccco1	-4%	10%	9%	-36	-20%	?
CCN(CC)c1ccc(N=Cc2ccc([N+](=O)[O-])o2)cc1	?	13µM*	-59%	-9	-9%	?
Cc1ccc(C2=NN(C(=O)c3cccs3)C(c3ccccc3O)C2)cc1 (stereo not given)	-7%[46.1 µM]	2%	0%	-61*	13%	?
Cc1ccc(S(=O)(=O)N(C)CC(=O)N2CCN(Cc3ccc4c(c3)OCO4)CC2)cc1	?	?	-2%	-3	-15%	-19%
CCc1ccc(NS(=O)(=O)c2ccc3[nH]cc(C(=O)NCCCOC(C)C)c(=O)c3c2)cc1	?	·	·	-1	22%	14%[46.1 µM]
Cc1ccc(CNC(=O)CCCN2C(=O)CCn3nc(-c4cn(C)c5ccccc45)cc32)cc1	0%[46.1 µM]	·	·	3	-11%	·
Cc1nn(-c2ccccc2)c(N)c1N=Nc1cccc(S(=O)(=O)N2CCOCC2)c1	?	22µM*	-4%	-68*	-18%	?
CC(C)OCCCNC(=O)C(=O)Nc1ccc2nc3n(c(=O)c2c1)CCCCC3	16%[46.1 µM]	·	·	4	-15%	13%[46.1 µM]
CCN1/C(=C/c2ccc3ccccc3[n+]2CCCS(=O)(=O)[O-])C=Cc2cc(C)ccc21	14%[46.1 µM]	21%	-2%	-34	?	23%[46.1 µM]
SMILES	LASV entry inh	HCV inhibitor	SARS PLpro yeast	HCMV inh	FMDV inh	Marburg entry inh
O=C(c1cccc(C(=O)N(c2ccccn2)C2CCCCC2)c1)N(c1ccccn1)C1CCCCC1	?	-20%	-3%	?	-7%	9.2µM*
COc1ccc(NC(=O)/C=C/c2cccc(Br)c2)cn1	?	?	-39%	39	-26%	?
CCOc1ccccc1CNC(=O)c1cnc2sc(N3CCOCC3)nn2c1=O	18%[46.1 µM]	·	·	?	-13%	·
CC(C)(C)OC(=O)NCc1ccc(CNC(=O)c2nc[nH]c2C(=O)N2CCc3ccccc3C2)cc1	·	?	1%	8	40µM*	·
Cn1c(=O)c2sccc2n2c(CCCC(=O)Nc3ccc(Oc4ccccc4)cc3)nnc12	-9%[46.1 µM]	·	·	-65*	?	·
CN(C)CCNC(=O)c1cc2c(s1)-c1ccccc1OC2	·	25µM*	-3%	105	41%	·
CCCCN(CC)CCNC(=O)Cn1cc2c(n1)-c1c(oc(C(=O)N3CCCC3)c1C)CC2	11%[46.1 µM]	4%	?	-61*!	-8%	·
CCOc1ccccc1NC(=O)CSc1nc2ccccc2nc1Cc1ccc(C)cc1	5%[46.1 µM]	·	·	-30	-3%	·
Cc1ccc2nc(N3CCN(C(=O)C4CC4)CC3)sc2c1	7%[46.1 µM]	·	·	33	30%	·
Cc1ccc(Cl)cc1NC(=O)Nc1cccc(OCc2cc(=O)n3ccccc3n2)c1	?	·	·	-65*	5%	·
CCOC(=O)CNS(=O)(=O)c1cc(-c2n[nH]c(=O)c3ccccc23)ccc1C	17%	-20%	-1%	11	16%	-9%
CN1CCN(C(=O)Nc2cccc(Cl)c2)c2cccnc21	5%[46.1 µM]	·	·	-3	-2%	1%[46.1 µM]
COc1cc(CCC(=O)NCc2ccc3c(c2)CCN3C(=O)c2ccccc2)cc(OC)c1OC	2%[46.1 µM]	·	·	-21	0%	·
CSc1nn(Cc2ccc(F)cc2)c(N(C(C)=O)C(C)=O)c1S(=O)(=O)c1ccccc1	-27%[46.1 µM]	·	·	10	11%	?
O=c1cc2nc(-c3ccccc3F)nc(SCc3ccc(Br)cc3)n2[nH]1	?	·	·	-22	-23%	·
O=C(NCc1ccco1)c1cnn2c1N[C@@H](c1ccccc1)C[C@@H]2C(F)(F)F	·	·	·	·	·	0%
CC1(C)NC(=S)NC1=S	13%	10%	·	-100*	-21%	3%
O=C(Nc1ccc(CN2CCS(=O)(=O)CC2)cc1)c1ccc(Cl)cc1	-21%	10µM*	-3%	?	-21%	-19%[46.1 µM]
Cc1cc(Br)ccc1SCC(=O)OC/C(O)=C(\C#N)c1nc2ccccc2[nH]1	·	7%	0%	-84*	-27%	·
CC(Oc1ccccc1)C(=O)Nc1ccc(C(N)=O)cc1 (stereo not given)	29%	-13%	1%	8	23%	8%
O=C(NCc1ccc(Cl)cc1)C(=O)NCC(c1ccco1)S(=O)(=O)c1cccs1 (stereo not given)	-15%[46.1 µM]	·	·	-3	-9%	·
c1ccc(-c2cnc(-c3ccccn3)nn2)cc1	·	0.5µM*	·	35	27%	·
